# Laboratory results: the supplement of paper PMC9262897, “Low-cost anti-mycobacterial drug discovery using engineered E. coli” (Nature Communications, 2022)
# Where a name gives a salt, the structure may show the parent alone. ± gives the standard deviation of the averaged measurements.
# System: E. coli TESEC Mtb Alr
# Test: growth (OD600 after 10 h); higher = more growth (less inhibition)
# Settings: compound 0.1 mM
# Protocol: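 TESEC Mtb Alr E. coli, or the Alr+ wild-type control, in 384-well plates with Prestwick library compounds at 0.1 mM and 1% DMSO, across arabinose induction levels of 1E3 to 1E7 nM. Growth is read as OD600 after 10 h at 37 °C in triplicate biological replicates.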
# [1] = arabinose 1000 nM, raw OD600 reference: median of DMSO wells 0.294, cell-free background 0.041
# [2] = arabinose 10000 nM, raw OD600 reference: median of DMSO wells 0.264, cell-free background 0.041
# [3] = arabinose 100000 nM, raw OD600 reference: median of DMSO wells 0.201, cell-free background 0.041
# [4] = arabinose 1000000 nM, raw OD600 reference: median of DMSO wells 0.193, cell-free background 0.041
# [5] = arabinose 10000000 nM, raw OD600 reference: median of DMSO wells 0.146, cell-free background 0.041
SMILES,growth [1],growth [2],growth [3],growth [4],growth [5]
CCN(CC)CCOC(=O)C1(C2CCCCC2)CCCCC1 [Dicyclomine hydrochloride],0.115 ± 0.063,0.195 ± 0.0043,0.157 ± 0.016,0.06453 ± 0.00058,0.103 ± 0.0024
COc1cccc2c1C(=O)c1c(O)c3c(c(O)c1C2=O)C[C@@](O)(C(C)=O)C[C@@H]3O[C@H]1C[C@H](N)[C@H](O)[C@H](C)O1 [Daunorubicin hydrochloride],0.0442 ± 0.0008,0.04263 ± 5.8e-05,0.0446 ± 0.001,0.04253 ± 0.00038,0.0433 ± 0.0001
O=C1c2ccccc2S(=O)(=O)N1CCCCN1CCN(c2ncccn2)CC1 [Ipsapirone],0.256 ± 0.015,0.249 ± 0.0074,0.171 ± 0.0059,0.154 ± 0.007,0.141 ± 0.0076
Nc1nc2c(ncn2COCCO)c(=O)[nH]1 [Acyclovir],0.287 ± 0.021,0.2708 ± 0.0022,0.239 ± 0.019,0.196 ± 0.014,0.139 ± 0.0044
O=C(O)CNC(=O)C(CS)Cc1ccccc1 (stereo not given) [Thiorphan],0.305 ± 0.013,0.2568 ± 0.0017,0.252 ± 0.037,0.172 ± 0.003,0.167 ± 0.0089
Cc1noc(NS(=O)(=O)c2ccc(N)cc2)c1C [Sulfisoxazole],0.274 ± 0.021,0.203 ± 0.0055,0.213 ± 0.042,0.12 ± 0.0019,0.149 ± 0.0027
COC(=O)C1=C(C)NC(C)=C(C(=O)OC2CCCN(Cc3ccccc3)C2)C1c1cccc([N+](=O)[O-])c1 (stereo not given) [Benidipine hydrochloride],0.148 ± 0.005,0.177 ± 0.012,0.168 ± 0.011,0.107 ± 0.0056,0.119 ± 0.024
CC[N+](CC)(CC(=O)Nc1c(C)cccc1C)Cc1ccccc1 [Denatonium benzoate],0.27 ± 0.0093,0.254 ± 0.006,0.182 ± 0.034,0.173 ± 0.014,0.132 ± 0.0092
